Results filed as inconclusive are left out. Active and inactive are the calls of the source. Unless noted, calls come from the whole dose curve; as a rule, active = well fitted curve in the direction sought with a large enough effect; inconclusive = small, poorly fitted or top-dose-only effect, or another doubt; inactive = no such curve, though single readings can be large; an effect the other way counts as inactive or inconclusive.
Experiments:
[1] = biological target: Glucocorticoid receptor (Homo sapiens) (UniProt P04150); assay: qHTS assay for small molecule agonists of glucocorticoid receptor signaling (AID 588532; active = well fitted curve in the direction sought with a large enough effect in the signal ratio, with a control signal flat; the % refers to the signal ratio;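 note: 100% = dexamethasone at 0.1 µM and 0% = DMSO only wells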); conditions: HeLa MMTV-bla, beta-lactamase ratio, agonist, 18 h; stronger effect = higher value; percent of dexamethasone control, DMSO zero
How it was run: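 Agonist-mode qHTS: GRE-driven beta-lactamase in HeLa cells exposed 18 h to titrated compounds (up to 92 uM), then CCF4 ratio read after 2 h at RT; Hill-fitted EC50, efficacy relative to 0.1 uM dexamethasone.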

[2] = biological target: Glucocorticoid receptor (Homo sapiens) (UniProt P04150); assay: qHTS assay for small molecule antagonists of glucocorticoid receptor signaling (AID 588533; active = well fitted inhibition curve with a large enough effect in the signal ratio, with a control signal flat, not every such curve was filed as active; the % refers to the signal ratio;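 note: cells stimulated with 2 nM dexamethasone as agonist; % is set by controls: 0 for no effect and ±100 for the full control effect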); conditions: HeLa MMTV-bla, GRE beta-lactamase ratio, antagonist mode, 18 h; series mostly up to 76.8 µM
How it was run: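 Antagonist-mode qHTS: compound titrations added to GRE-bla HeLa cells, then dexamethasone 2 nM final; 18 h, 37 C. CCF4 FRET fluorescence normalized to dexamethasone and DMSO; IC50 from Hill fit.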

[3] = qHTS assay for small molecule agonists of retinoid X receptor alpha signaling (AID 588544; calls by dose curve;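 for activation: 0% = DMSO basal wells and 100% = reference agonist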); conditions: HEK293T RXRa-UAS-bla, beta-lactamase reporter, 18 h; 530 nm emission
[4] = biological target: Retinoic acid receptor RXR-alpha (Homo sapiens) (UniProt P19793); assay: as above; conditions: HEK293T RXRa-UAS-bla, beta-lactamase reporter, 18 h; series mostly up to 76.7 µM
[5] = biological target: Thyroid hormone receptor beta (Homo sapiens) (UniProt P10828); assay: qHTS assay for small molecule agonists of thyroid hormone receptor beta signaling (AID 588545; calls by dose curve;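 note: 0% = DMSO only and 100% = 10 nM T3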); conditions: TR-UAS-bla GripTite HEK 293, beta-lactamase ratio, agonist mode, 18 h; series mostly up to 76.7 µM
How it was run: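 Stimulation of a TR-driven beta-lactamase reporter was quantified in GripTite HEK 293 cells. Compound series ran for 18 hrs; curves were normalized to T3 and DMSO controls and fitted to yield EC50.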

[6] = qHTS assay for small molecule antagonists of retinoid X receptor alpha signaling (AID 588546; active = well fitted inhibition curve with a large enough effect in the signal ratio, with a control signal flat, not every such curve was filed as active; the % refers to the signal ratio;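 note: cells stimulated with 9-cis-retinoic acid as agonist; % is set by controls: 0 for no effect and ±100 for the full control effect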); conditions: HEK293T RXRa-UAS-bla, beta-lactamase ratio, antagonist mode; measured here: W530 green channel, cytotoxicity proxy
How it was run: (§1)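 Beta-lactamase reporter inhibition, read as CCF4 fluorescence ratio (ex 405, em 460/530 nm) after 2 h at RT. HEK293T UAS-bla cells, 2500/well, were stimulated with 9-cis-RA at 500 or 100 nM final alongside test compound for 18 h at 37 C.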

[7] = biological target: Retinoic acid receptor RXR-alpha (Homo sapiens) (UniProt P19793); assay: as above; conditions: HEK293T RXRa-UAS-bla, beta-lactamase ratio, antagonist mode
How it was run: as §1

[8] = qHTS assay for small molecule agonists of the antioxidant response element (ARE) signaling pathway (AID 651741; active = well fitted activation curve with a large enough effect in the signal ratio; the % refers to the signal ratio; note: % of control where 0% means no effect); conditions: HepG2 ARE-bla reporter, beta-lactamase FRET ratio, 16 h; series mostly up to 96 µM
How it was run: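 Beta-lactamase reporter under ARE control in HepG2 cells, 2,000 per well, was induced by 16 h compound treatment at 37 C. Read-out was fluorescence from LiveBLAzer B/G FRET substrate after 2 h at room temperature.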

[9] = qHTS assay for environmental chemicals that activate the Aryl hydrocarbon Receptor (AhR) signaling pathway (AID 651777); conditions: 1A2-DRE human hepatoma cells, luciferase, 24 h; activation: stronger effect = higher value; note: % of control where 0% means no effect; nearly all actives have a fitted effect of over 15% in size
How it was run: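 Stable CYP1A2 promoter/DRE-luciferase human hepatoma line treated 24 hr; One-Glo luminescence, 30 min RT.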

[10] = biological target: Peroxisome proliferator-activated receptor alpha (Homo sapiens) (UniProt Q07869); assay: qHTS assay for small molecule agonists of the peroxisome proliferator-activated receptor alpha (PPARalpha) signaling pathway (AID 651778); conditions: PathHunter PPARalpha complementation, chemiluminescence, 6 h; max response: stronger effect = higher value; note: % of control where 0% means no effect
How it was run: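 Chemiluminescence from complemented enzyme reported PPARalpha activation in cells after 6 hr of compound treatment at 37 C. The detection reagent was incubated for 60 min at room temperature, and compounds were scored as agonists.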

[11] = qHTS assay for small molecule agonists of the antioxidant response element (ARE) signaling pathway measured by Nrf2-dependant transcriptional activity (AID 720636; active = well fitted curve in the direction sought with a large enough effect in the repeat runs; an effect the other way counts as inactive or inconclusive;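 note: HepG2 cells with an ARE-driven luciferase reporter; % of control where 0% means no effect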); conditions: ARE-luc HepG2, Nrf2 luciferase reporter, 16 h; series mostly up to 92.4 µM
How it was run: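 Reporter gene assay, HepG2 ARE-luc: 16 hr compound, 37 C, 5% CO2; read-out luciferase luminescence.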

[12] = qHTS assay for small molecule agonists of the antioxidant response element (ARE) signaling pathway measured by Nrf2-dependant transcriptional activity - cell viability counter screen (AID 720653; active = well fitted curve in the direction sought with a large enough effect in the repeat runs; an effect the other way counts as inactive or inconclusive; note: % is set by controls: 0 for no effect and ±100 for the full control effect); conditions: ARE-bla HepG2 viability, CellTiter-Glo ATP luminescence, 16 h; max response: stronger effect = lower value
How it was run: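 Cytotoxicity counter screen: intracellular ATP quantified by CellTiter-Glo luminescence in the same ARE-bla HepG2 plates, after 16 h compound exposure and a 2 h beta-lactamase substrate step.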

[13] = qHTS assay for cell viability of HEK293 cells (AID 743288); conditions: ATP luminescence (CellTiter-Glo), 18 h; max response: stronger effect = lower value; note: % is set by controls: 0 for no effect and ±100 for the full control effect; nearly all actives have a fitted effect of over 50% in size
How it was run: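 Quantitative high-throughput screen: compounds were pinned onto parental HEK293 cells (2,000 per well) after a minimum 5 h settling at 37 C, incubated 18 h at 37 C, and intracellular ATP measured by luciferase luminescence.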

[14] = qHTS assay for cell viability of the p53RE-bla HCT-116 cell line (AID 743292); conditions: p53RE-bla HCT-116 viability, ATP luminescence, 16 h; series mostly up to 95 µM; note: % is set by controls: 0 for no effect and ±100 for the full control effect; nearly all actives have a fitted effect of over 55% in size
How it was run: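 Readout: CellTiter-Glo luminescence after 30 min RT. Treatment: compounds in DMSO, 16 h, 37 C. Cells: CellSensor p53RE-bla HCT-116, 4,000/well, preincubated 5 h.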

[15] = biological target: Nuclear receptor subfamily 1 group I member 2 (Rattus norvegicus) (UniProt Q9R1A7); assay: qHTS assay for small molecule activators of the rat pregnane X receptor (rPXR) signaling pathway (AID 651751; call rule not given here; note: 0% is about no effect); conditions: rPXR reporter cells, luciferase (One-Glo), 24 h
[16] = qHTS assay for small molecule activators of the human pregnane X receptor (PXR) signaling pathway (AID 720659; call rule not given here; note: 0% is about no effect); conditions: DPX-2 HepG2 CYP3A4-luciferase, 24 h; series mostly up to 92.3 µM
[17] = qHTS assay for small molecule antagonists of peroxisome proliferator-activated receptor delta signaling (AID 588535); conditions: HEK293T PPARd-UAS-bla, beta-lactamase FRET ratio, 18 h; 460 nm channel;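 note: cells co-treated with a PPAR-delta agonist as stimulator during compound exposure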
How it was run: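 Titrations were run on PPAR-delta-UAS-bla HEK293T cells in charcoal/dextran-stripped serum, incubated 18 h at 37 C. CCF4 fluorescence (460/530 nm) after 2 h RT; Hill equation yields IC50 and maximal response.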

[18] = biological target: Vitamin D3 receptor (Homo sapiens) (UniProt P11473); assay: qHTS assay for small molecule antagonists of vitamin D receptor signaling (AID 588541; calls by dose curve;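 note: receptor activated by calcitriol during compound treatment; % is set by controls: 0 for no effect and ±100 for the full control effect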); conditions: HEK293T VDR-UAS-bla, beta-lactamase ratio, antagonist mode; series mostly up to 76.7 µM
How it was run: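 Antagonist-mode beta-lactamase reporter assay: HEK293T VDR-UAS-bla cells were exposed to titrated compound alongside 1-alpha,25-dihydroxyvitamin D3 at 3 nM final for 16 h. Values were normalized to the 50 nM agonist control and DMSO basal, with IC50 and efficacy from Hill equation fits.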

[19] = biological target: Vitamin D3 receptor (Homo sapiens) (UniProt P11473); assay: qHTS assay for small molecule agonists of vitamin D receptor signaling (AID 588543; calls by dose curve;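 note: 0% = DMSO basal and 100% = reference agonist control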); conditions: HEK293T VDR-UAS-bla, beta-lactamase ratio, 16 h; series mostly up to 76.8 µM
How it was run: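 qHTS in agonist mode: compound titrations stimulate a VDR-driven β-lactamase reporter in HEK293T cells over 16 h at 37 °C. Response normalized to 50 nM 1α,25-dihydroxyvitamin D3 = 100%, DMSO = 0%; Hill fitting gives EC50 and maximal response.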

[20] = qHTS assay for small molecule activators of the p53 signaling pathway (AID 651743; active = well fitted activation curve with a large enough effect in the signal ratio, not every such curve was filed as active; the % refers to the signal ratio; note: % of control where 0% means no effect); conditions: HCT-116 p53RE-bla, beta-lactamase FRET ratio, 16 h; activation: stronger effect = higher value
How it was run: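 After 16 hours compound treatment at 37 C, HCT-116 cells stably expressing p53RE-driven beta-lactamase were loaded with LiveBLAzer B/G FRET substrate for 2 hours at room temperature. Fluorescence intensity served as the p53 activation read-out.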

Thyroid hormone receptor beta (Homo sapiens), sequence (P10828 whole entry, looked up): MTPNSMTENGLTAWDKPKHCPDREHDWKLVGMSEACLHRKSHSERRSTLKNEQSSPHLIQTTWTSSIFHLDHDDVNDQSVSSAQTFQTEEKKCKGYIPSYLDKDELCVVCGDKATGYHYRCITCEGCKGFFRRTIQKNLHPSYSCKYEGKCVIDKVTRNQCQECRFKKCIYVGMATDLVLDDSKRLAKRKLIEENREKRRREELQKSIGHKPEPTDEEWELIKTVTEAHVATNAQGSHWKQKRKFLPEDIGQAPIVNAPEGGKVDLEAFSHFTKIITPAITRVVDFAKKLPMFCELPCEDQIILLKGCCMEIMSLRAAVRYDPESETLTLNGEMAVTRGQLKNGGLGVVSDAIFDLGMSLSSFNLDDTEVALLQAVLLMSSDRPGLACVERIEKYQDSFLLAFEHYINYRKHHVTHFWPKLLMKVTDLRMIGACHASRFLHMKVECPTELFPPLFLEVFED
Peroxisome proliferator-activated receptor alpha (Homo sapiens), sequence (Q07869 whole entry, looked up): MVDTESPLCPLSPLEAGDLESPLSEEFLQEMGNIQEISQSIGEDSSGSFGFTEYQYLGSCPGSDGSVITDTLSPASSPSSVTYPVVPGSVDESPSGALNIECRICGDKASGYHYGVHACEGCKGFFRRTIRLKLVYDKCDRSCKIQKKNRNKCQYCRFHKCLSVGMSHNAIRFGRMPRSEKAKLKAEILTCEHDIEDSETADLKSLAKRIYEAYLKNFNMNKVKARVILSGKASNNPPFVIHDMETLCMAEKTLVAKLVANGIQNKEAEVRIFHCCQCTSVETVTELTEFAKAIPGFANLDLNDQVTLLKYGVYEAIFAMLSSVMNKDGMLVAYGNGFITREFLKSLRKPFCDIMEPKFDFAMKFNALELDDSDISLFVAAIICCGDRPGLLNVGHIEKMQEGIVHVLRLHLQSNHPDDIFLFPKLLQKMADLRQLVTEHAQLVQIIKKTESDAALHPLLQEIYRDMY
Vitamin D3 receptor (Homo sapiens), sequence (P11473 whole entry, looked up): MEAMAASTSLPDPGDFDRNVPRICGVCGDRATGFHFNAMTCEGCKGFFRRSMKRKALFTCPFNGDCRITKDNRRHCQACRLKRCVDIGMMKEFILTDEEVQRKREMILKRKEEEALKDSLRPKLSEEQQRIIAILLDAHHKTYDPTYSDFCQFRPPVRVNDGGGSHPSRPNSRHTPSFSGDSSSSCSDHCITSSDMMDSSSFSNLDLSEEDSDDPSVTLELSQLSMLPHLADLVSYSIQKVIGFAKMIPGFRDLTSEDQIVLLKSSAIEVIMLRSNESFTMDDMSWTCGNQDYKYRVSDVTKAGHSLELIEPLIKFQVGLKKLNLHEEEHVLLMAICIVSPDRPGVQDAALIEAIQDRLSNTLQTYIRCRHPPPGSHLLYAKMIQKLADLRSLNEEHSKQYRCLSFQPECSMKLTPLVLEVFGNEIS
Glucocorticoid receptor (Homo sapiens), sequence (P04150 whole entry, looked up): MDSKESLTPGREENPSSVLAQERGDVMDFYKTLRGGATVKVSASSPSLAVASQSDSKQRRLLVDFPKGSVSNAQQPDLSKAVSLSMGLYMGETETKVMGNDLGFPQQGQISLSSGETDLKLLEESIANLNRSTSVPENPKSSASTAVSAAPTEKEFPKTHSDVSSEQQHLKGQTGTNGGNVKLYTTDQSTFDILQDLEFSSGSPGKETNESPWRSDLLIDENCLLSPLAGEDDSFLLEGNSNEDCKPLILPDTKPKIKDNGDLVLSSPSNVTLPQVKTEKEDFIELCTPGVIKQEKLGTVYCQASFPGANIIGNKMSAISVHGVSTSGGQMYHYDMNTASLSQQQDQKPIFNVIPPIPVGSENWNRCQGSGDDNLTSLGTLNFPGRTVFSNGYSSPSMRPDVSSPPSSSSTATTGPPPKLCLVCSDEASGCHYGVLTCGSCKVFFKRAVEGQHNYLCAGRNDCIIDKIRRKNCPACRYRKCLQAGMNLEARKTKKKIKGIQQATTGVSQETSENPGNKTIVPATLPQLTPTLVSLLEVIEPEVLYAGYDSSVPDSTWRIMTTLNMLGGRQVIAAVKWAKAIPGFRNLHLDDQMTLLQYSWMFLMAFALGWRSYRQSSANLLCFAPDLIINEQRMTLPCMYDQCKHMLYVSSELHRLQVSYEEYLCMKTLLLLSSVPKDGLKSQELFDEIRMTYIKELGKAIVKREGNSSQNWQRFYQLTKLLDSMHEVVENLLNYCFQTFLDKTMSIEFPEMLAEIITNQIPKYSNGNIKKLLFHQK
Nuclear receptor subfamily 1 group I member 2 (Rattus norvegicus), sequence (Q9R1A7 whole entry, looked up): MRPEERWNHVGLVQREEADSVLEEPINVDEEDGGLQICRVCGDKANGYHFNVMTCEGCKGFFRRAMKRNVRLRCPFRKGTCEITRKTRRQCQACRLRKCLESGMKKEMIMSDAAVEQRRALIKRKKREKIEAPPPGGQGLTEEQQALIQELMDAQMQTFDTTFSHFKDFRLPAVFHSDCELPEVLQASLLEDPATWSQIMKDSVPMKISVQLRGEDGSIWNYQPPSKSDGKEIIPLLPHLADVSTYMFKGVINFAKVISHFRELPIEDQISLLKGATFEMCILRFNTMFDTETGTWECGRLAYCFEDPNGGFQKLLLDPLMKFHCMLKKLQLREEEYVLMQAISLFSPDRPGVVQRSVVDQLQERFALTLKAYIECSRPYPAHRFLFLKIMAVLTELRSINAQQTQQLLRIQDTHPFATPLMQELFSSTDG
Retinoic acid receptor RXR-alpha (Homo sapiens), sequence (P19793 whole entry, looked up): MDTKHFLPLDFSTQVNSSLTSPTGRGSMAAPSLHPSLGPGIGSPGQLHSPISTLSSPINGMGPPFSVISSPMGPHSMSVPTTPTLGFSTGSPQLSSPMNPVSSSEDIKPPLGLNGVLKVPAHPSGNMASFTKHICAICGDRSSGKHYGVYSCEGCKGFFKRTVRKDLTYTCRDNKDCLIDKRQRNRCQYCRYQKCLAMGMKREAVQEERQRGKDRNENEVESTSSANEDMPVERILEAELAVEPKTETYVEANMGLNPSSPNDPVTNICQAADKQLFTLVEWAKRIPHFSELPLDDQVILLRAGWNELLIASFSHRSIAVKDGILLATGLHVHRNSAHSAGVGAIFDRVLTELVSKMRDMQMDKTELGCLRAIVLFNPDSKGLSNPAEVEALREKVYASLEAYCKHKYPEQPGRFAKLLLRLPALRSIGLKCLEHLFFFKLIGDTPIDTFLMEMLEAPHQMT

Compound	activation [1]	Potency [2]	max response [3]	Potency [4]	Potency [5]	max response [6]	max response [7]	Potency [8]	activation [9]	max response [10]	Potency [11]	max response [12]	max response [13]	Potency [14]	max response [15]	outcome [16]	max response [17]	Potency [18]	outcome [19]	activation [20]
CCCCCCC(C)(C)S	-11% (inactive)	inactive	-19.5%	inactive	inactive	-14.4%	4.42% (inactive)	inactive	-1.46% (inactive)	-1.64% (inactive)	inactive	-9.96% (inactive)	-17.8% (inactive)	inactive	-1.98% (inactive)	inactive				
CO[Si](CCCNCCN)(OC)OC			7.5%	inactive	inactive	-7.95%	2.04% (inactive)			0.748% (inactive)	inactive	2.71% (inactive)	-6.23% (inactive)	inactive	4.5% (inactive)	inactive	40.3%	inactive	inactive	
CCOC(=O)[C@H](C)Oc1ccc(Oc2nc3ccc(Cl)cc3o2)cc1	0.281% (inactive)								13.7% (inactive)	-1.02% (inactive)		0.626% (inactive)		inactive	-0.698% (inactive)	inactive	24.7%	inactive	inactive	-9.98% (inactive)
C=C(C)C(=O)OCC[N+](C)(C)C	-7.03% (inactive)	inactive	7.2%	inactive				inactive	-2.41% (inactive)	-2.12% (inactive)	inactive	1.93% (inactive)		inactive	0.4% (inactive)	inactive	8.9%	inactive	inactive	
CCCCCCCCCCCCCCCCN(C)C	-11.7% (inactive)	inactive	-18.2%	inactive	inactive	-9.65%	-24.8% (inactive)	inactive	0.752% (inactive)	-0.399% (inactive)	inactive	-13% (inactive)	-6.67% (inactive)	inactive	2.85% (inactive)	inactive	-16.5%			-1.17% (inactive)
CC(C)=CCC/C(C)=C\CO	-1.71% (inactive)	inactive	-16.1%	inactive	inactive	-11.3%	-2.37% (inactive)	inactive	0.559% (inactive)	-0.763% (inactive)	inactive	-3.82% (inactive)	-0.935% (inactive)	inactive	2.57% (inactive)		2.44%	inactive	inactive	1.13% (inactive)
CC(C)C[C@H](NC(=O)OCC1c2ccccc2-c2ccccc21)C(=O)O	-5.5% (inactive)				inactive					11.8% (inactive)		-7.25% (inactive)	-22.2% (inactive)	inactive			59%			-3.17% (inactive)

Source: PubChem BioAssay (NCATS)
